# Several values for one entry are separate records, joined by “and”; a condition that tells them apart may be missing. Equal entries are not always repeated. Inconclusive results are not listed. Activity calls are given as the source filed them. Unless noted, how the calls were made is not given here.
# Columns and labels:
# [1] = tested on: Neuropilin-2 / VEGF-C interaction (human); assay: inhibitors of NRP2–VEGF-C binding, biochemical, microplate binding format, z-score (AID 743281); details: microplate NRP2/VEGF-C binding assay; stronger effect = lower value
# [2] = growth inhibition of DIPG glioma cells, dose response, cell-based, SU-DIPG-XVII, MIPE5.0, CellTiter-Glo, qHTS (AID 1347060; cut-off not given, nearly all actives have AC50 up to about 26 µM); details: SU-DIPG-XVII viability, CellTiter-Glo ATP luminescence
# [3] = growth inhibition of DIPG glioma cells, dose response, cell-based, SU-DIPG-XIII, MIPE4.0, CellTiter-Glo, qHTS (AID 1347061; cut-off not given, nearly all actives have AC50 up to about 37 µM;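 further: cells exposed to compound for 48 hours before readout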); details: SU-DIPG-XIII viability, CellTiter-Glo ATP luminescence
# [4] = growth inhibition of DIPG glioma cells, dose response, cell-based, JHH-DIPG-1, MIPE4.0, CellTiter-Glo, qHTS (AID 1347062; cut-off not given, nearly all actives have AC50 up to about 27 µM;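 on AC50: cells exposed to compound for two days before readout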); details: JHH-DIPG-1 viability, CellTiter-Glo ATP luminescence
# [5] = growth inhibition of DIPG glioma cells, dose response, cell-based, SU-DIPG-IV, MIPE4.0, CellTiter-Glo, qHTS (AID 1347063; cut-off not given, nearly all actives have AC50 up to about 30 µM;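 further: compound exposure lasted 48 hours before the viability readout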); details: SU-DIPG-IV viability, CellTiter-Glo ATP luminescence
# [6] = growth inhibition of DIPG glioma cells, dose response, cell-based, SU-DIPG-XIII, MIPE5.0, CellTiter-Glo, qHTS (AID 1347064; cut-off not given, nearly all actives have AC50 up to about 23 µM); details: SU-DIPG-XIII viability, CellTiter-Glo ATP luminescence
# [7] = viability loss in pontine glioma line – cell-based, SU-DIPG-XXV, MIPE5.0, CellTiter-Glo, qHTS, dose response (AID 1347065; cut-off not given, nearly all actives have AC50 up to about 26 µM;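 further: cells exposed to compound for 48 hours before ATP readout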); details: CellTiter-Glo ATP luminescence
# [8] = SU-DIPG-VI glioma cell viability, MIPE4.0 library, CellTiter-Glo luminescence, qHTS (AID 1347066; cut-off not given, nearly all actives have AC50 up to about 30 µM;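 further: cells exposed to compound for 48 hours before readout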); details: CellTiter-Glo ATP luminescence
# [9] = JHH-DIPG-1 glioma cell viability, MIPE5.0 library, CellTiter-Glo luminescence, qHTS (AID 1347067; cut-off not given, nearly all actives have AC50 up to about 26 µM;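 further: cells exposed to compound for 48 hours before readout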); details: JHH-DIPG-1 glioma viability, CellTiter-Glo ATP luminescence
# [10] = SU-DIPG-XXV glioma cell viability, MIPE5.0 library, qHTS (AID 1347068; cut-off not given, nearly all actives have IC50 up to about 30 µM)
# [11] = phospholipid biosynthesis inhibitors in animal cells, primary screen, cell-based, LOPAC library, screen 4 (AID 1347384); details: phospholipid biosynthesis inhibition screen, at 10 µM
# [12] = ICB984 medulloblastoma cell growth inhibition, synergistic combos for chromothripsis tumors, cisplatin or BGB combos (AID 1671451); details: ICB984 medulloblastoma cells, drug combinations, stronger effect = higher value;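 further: cells exposed for 96 hours before readout; 0% = vehicle DMSO and 100% = killing by high DMSO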
# [13] = differential killing of epithelial or mesenchymal cells, primary screen, imaging, PC-3E GFP, TEM4-18 mCherry, co-culture (AID 1345086;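 active means compounds killing one labelled cell type while sparing the other, by normalised counts and ratio limits, not self-fluorescent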;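 on all read-outs here: cells exposed to compound for 72 h before imaging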;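 on red/green cell ratio (normalised): normalised mesenchymal count divided by normalised epithelial count so high means epithelial killing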); details: imaging cell counts, at 1 µM; for red/green cell ratio (normalised): actives lie on both sides, counts scaled to control wells, 1 = unselective
# [14] = molecular target: NAD(+) hydrolase SARM1 (Homo sapiens) (UniProt Q6SZW1); assay: SARM1 TIR NADase inhibitors, cell lysate, NAD-Glo luminescence (AID 1508614;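 active means compound whose remaining NAD level is above about 45 nM, limit read from the data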); details: SAM-TIR HEK293T lysate NADase, at 1 µM, stronger effect = higher value
# NAD(+) hydrolase SARM1 (Homo sapiens), sequence (Q6SZW1 whole entry, looked up, the tested form may be a part): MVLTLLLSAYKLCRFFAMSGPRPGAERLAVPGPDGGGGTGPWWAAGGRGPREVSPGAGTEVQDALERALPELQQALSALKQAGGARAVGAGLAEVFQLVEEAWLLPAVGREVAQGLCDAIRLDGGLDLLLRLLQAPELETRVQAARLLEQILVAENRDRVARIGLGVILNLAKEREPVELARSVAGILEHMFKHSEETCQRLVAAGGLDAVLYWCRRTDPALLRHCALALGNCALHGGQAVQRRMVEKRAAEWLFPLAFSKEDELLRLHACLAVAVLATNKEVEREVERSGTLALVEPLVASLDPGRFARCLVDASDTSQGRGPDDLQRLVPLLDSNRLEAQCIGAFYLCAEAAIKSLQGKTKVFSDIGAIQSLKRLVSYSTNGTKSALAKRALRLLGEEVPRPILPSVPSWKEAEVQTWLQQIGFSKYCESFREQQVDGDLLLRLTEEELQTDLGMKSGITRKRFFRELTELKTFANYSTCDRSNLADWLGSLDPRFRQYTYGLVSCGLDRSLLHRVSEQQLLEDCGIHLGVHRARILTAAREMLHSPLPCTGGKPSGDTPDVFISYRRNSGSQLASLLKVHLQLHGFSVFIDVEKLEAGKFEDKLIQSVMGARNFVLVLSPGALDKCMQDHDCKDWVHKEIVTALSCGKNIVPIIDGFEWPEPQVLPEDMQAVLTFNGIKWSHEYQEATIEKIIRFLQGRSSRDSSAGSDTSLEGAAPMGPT
# [15] = molecular target: Mitogen-activated protein kinase 7 (Homo sapiens) (UniProt Q13164); assay: ERK5 transactivation activators in reporter cells, primary screen, cell-based, HTS (AID 1508626;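 active means luciferase signal above three times the same-plate solvent-only control wells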;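 further: luciferase driven by Gal4-ERK5 fusion binding five Gal4 sites before minimal TATA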); details: HeLa Gal4-ERK5 transactivation, 18 h, at 5 µM, stronger effect = higher value
# Mitogen-activated protein kinase 7 (Homo sapiens), sequence (Q13164 whole entry, looked up, the tested form may be a part): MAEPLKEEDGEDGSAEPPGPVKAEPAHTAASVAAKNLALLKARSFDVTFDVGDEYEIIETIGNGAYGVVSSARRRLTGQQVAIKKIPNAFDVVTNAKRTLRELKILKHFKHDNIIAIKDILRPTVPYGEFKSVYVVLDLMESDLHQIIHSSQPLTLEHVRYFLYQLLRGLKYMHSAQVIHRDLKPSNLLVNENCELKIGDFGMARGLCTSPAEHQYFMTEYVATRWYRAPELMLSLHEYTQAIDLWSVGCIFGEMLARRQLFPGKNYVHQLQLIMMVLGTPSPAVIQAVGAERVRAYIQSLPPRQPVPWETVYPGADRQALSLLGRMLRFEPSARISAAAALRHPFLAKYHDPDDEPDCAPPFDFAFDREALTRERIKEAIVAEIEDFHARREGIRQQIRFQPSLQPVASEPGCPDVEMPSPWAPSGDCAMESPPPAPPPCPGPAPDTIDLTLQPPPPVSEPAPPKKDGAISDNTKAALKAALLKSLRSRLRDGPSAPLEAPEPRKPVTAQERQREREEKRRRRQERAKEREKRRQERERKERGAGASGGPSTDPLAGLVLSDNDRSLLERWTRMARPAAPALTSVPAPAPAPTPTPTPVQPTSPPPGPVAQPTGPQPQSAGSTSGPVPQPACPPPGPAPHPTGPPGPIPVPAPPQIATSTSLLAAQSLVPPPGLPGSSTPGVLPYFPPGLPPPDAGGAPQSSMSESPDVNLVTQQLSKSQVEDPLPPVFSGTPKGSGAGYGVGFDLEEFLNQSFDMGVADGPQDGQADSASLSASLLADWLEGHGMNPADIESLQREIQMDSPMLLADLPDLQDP
# [16] = tested on: Aerobactin synthetase IucA (Klebsiella pneumoniae); assay: IucA aerobactin synthetase inhibitors, biochemical, Tocris library, absorbance (AID 1345561); details: purified IucA enzyme assay, absorbance (OD) read-out; stronger effect = lower value;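 tested at 8 µM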;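 further: 100% = enzyme without compound and 0% = no enzyme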
# [17] = circadian clock period modulators, cell-based, LOPAC library, luminescence reporter (AID 2774); details: circadian reporter cells, at 7 µM, actives lie on both sides;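 further: values are relative to mean of DMSO wells on each plate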
# [18] = tested on: Hepatitis C virus NS3 helicase; assay: HCV NS3 helicase inhibitors, primary screen, biochemical, fluorescence polarization, LOPAC1280 library (AID 687035; in the data active means inhibition above about 37%); details: Purified HCV NS3 helicase, Cy5-dT15 ssDNA binding fluorescence polarization; stronger effect = higher value; concentration not given here
# [19] = Cy5 fluorescence quenching or enhancement artefacts, artefact control for HCV NS3 helicase inhibitor project, biochemical, LOPAC1280 (AID 687037); details: Cy5-DNA-NS3h complex fluorescence interference counterscreen
# [20] = modifiers of HSF1 nuclear foci, imaging, Selleck Cancer Library (AID 1347162; in the data active means plate-normalised HSF1 focus index below about 0.46); details: human cells, at 10 µM; SSMD: measured here: HSF1 foci SSMD mean; cell count: measured here: cell number; plate-normalised HSF1 focus index: stronger effect = lower value
# [21] = measured here: epithelial PC-3E GFP cell survival
# [22] = measured here: mesenchymal TEM4-18 mCherry cell survival
smiles,measurement,setting,value
O=c1[nH]c(=O)n(C2CCCO2)cc1F (stereo not drawn),z-score,[1],-1.02 (inactive)
same,outcome,[2],inactive
same,outcome,[3],inactive
same,outcome,[4],inactive
same,outcome,[5],inactive
same,outcome,[6],inactive
same,outcome,[7],inactive
same,outcome,[8],inactive
same,outcome,[9],inactive
same,outcome,[10],inactive
same,outcome,[11],inactive
same,inhibition,"[12]; BGB IC20 combo, at 0.005 µM",-7.2% and -19%
same,inhibition,"[12]; BGB IC40 combo, at 0.005 µM",-14.4% and -20.1%
same,inhibition,"[12]; BGB IC40 combo, at 0.05 µM",3.65% and -15.9%
same,inhibition,[12]; at 0.5 µM,-2.47% (inactive) and -35.6% (inactive)
same,inhibition,"[12]; cisplatin combo, at 0.05 µM",-0.171% and -21.9%
same,inhibition,"[12]; cisplatin combo, at 0.5 µM",-9.38% and -50%
same,inhibition,"[12]; cisplatin combo, at 5 µM",-27.4% and -5.1%
same,inhibition,"[12]; measured here: 5 uM single agent, at 5 µM",1.9% and -33.4%
CN(C)CCc1c[nH]c2ccc(Cn3cncn3)cc12,outcome,[1],inactive
same,red/green cell ratio (normalised),[13],0.92 (inactive)
same,normalised cell number,[13]; [21],1.24
same,normalised cell number,[13]; [22],1.13
same,outcome,[3],inactive
same,AC50,[4],20.9 µM (active)
same,AC50,[5],20.9 µM (active)
same,outcome,[8],inactive
same,remaining NAD,[14],10 nM (inactive)
same,luciferase signal,[15],52 AU (inactive)
CCCCN1CCCC1CNC(=O)c1cc(C#N)c2ccccc2c1OC (stereo not drawn),z-score,[1],1.01 (inactive)
same,remaining activity,[16],113% (inactive)
C[C@@H](c1ncncc1F)[C@](O)(Cn1cncn1)c1ccc(F)cc1F,z-score,[1],1.15 (inactive)
same,red/green cell ratio (normalised),[13],1.03 (inactive)
same,normalised cell number,[13]; [21],0.93
same,normalised cell number,[13]; [22],0.96
same,outcome,[3],inactive
same,outcome,[5],inactive
same,outcome,[7],inactive
same,outcome,[8],inactive
same,outcome,[9],inactive
same,outcome,[10],inactive
same,outcome,[11],inactive
same,remaining NAD,[14],10 nM (inactive)
CN/C(=C\[N+](=O)[O-])NCCSCc1csc(CN(C)C)n1,z-score,[1],0.209 (inactive)
same,red/green cell ratio (normalised),[13],0.9 (inactive)
same,normalised cell number,[13]; [21],1.14
same,normalised cell number,[13]; [22],1.02
same,remaining NAD,[14],10 nM (inactive)
CSc1nc2cc(Oc3cccc(Cl)c3Cl)c(Cl)cc2[nH]1,z-score,[1],0.432 (inactive)
same,red/green cell ratio (normalised),[13],0.82 (inactive)
same,normalised cell number,[13]; [21],1.26
same,normalised cell number,[13]; [22],1.03
COc1ccc2[nH]c(S(=O)Cc3ncc(C)c(OC)c3C)nc2c1 (stereo not drawn),outcome,[1],inactive
same,red/green cell ratio (normalised),[13],0.83 (inactive)
same,normalised cell number,[13]; [21],1.11
same,normalised cell number,[13]; [22],0.92
same,outcome,[9],inactive
same,outcome,[10],inactive
O=C(c1ccc(OCCN2CCCCC2)cc1)c1c(-c2ccc(O)cc2)sc2cc(O)ccc12,period change,[17],0.135 h (inactive)
same,inhibition,[18],-6% (inactive)
same,fluorescence ratio (interference),[19],0.9 (inactive)
same,red/green cell ratio (normalised),[13],1.03 (inactive)
same,normalised cell number,[13]; [21],0.9
same,normalised cell number,[13]; [22],0.93
same,remaining activity,[16],120% (inactive)
same,outcome,[2],inactive
same,outcome,[9],inactive
same,SSMD,[20],2.22
same,cell count,[20],6850
same,plate-normalised HSF1 focus index,[20],1.11 (inactive)
same,outcome,[11],inactive
same,remaining NAD,[14],10 nM (inactive)
same,luciferase signal,[15],76 AU (inactive)
CC[C@H]1OC(=O)[C@H](C)[C@@H](O[C@H]2C[C@@](C)(OC)[C@@H](O)[C@H](C)O2)[C@H](C)[C@@H](O[C@@H]2O[C@H](C)C[C@H](N(C)C)[C@H]2O)[C@](C)(O)C[C@@H](C)CN(C)[C@H](C)[C@@H](O)[C@]1(C)O,red/green cell ratio (normalised),[13],1.25 (inactive)
same,normalised cell number,[13]; [21],1.02
same,normalised cell number,[13]; [22],1.27
same,outcome,[2],inactive
same,outcome,[4],inactive
same,outcome,[5],inactive
same,outcome,[6],inactive
same,outcome,[7],inactive
same,outcome,[8],inactive
same,outcome,[9],inactive
same,outcome,[10],inactive
same,remaining NAD,[14],10 nM (inactive)
same,luciferase signal,[15],20 AU (inactive)
CC(C)C[C@H](NC(=O)[C@@H](O)[C@H](N)Cc1ccccc1)C(=O)O,period change,[17],0.15 h (inactive)
same,inhibition,[18],-4% (inactive)
same,fluorescence ratio (interference),[19],1 (inactive)
same,z-score,[1],0.0206 (inactive)
same,remaining activity,[16],117% (inactive)
same,outcome,[2],inactive
same,outcome,[4],inactive
same,AC50,[5],18.7 µM (active)
same,outcome,[6],inactive
same,AC50,[8],20.9 µM (active)
same,outcome,[9],inactive
same,outcome,[10],inactive
same,SSMD,[20],2.45
same,cell count,[20],7080
same,plate-normalised HSF1 focus index,[20],1.13 (inactive)
same,outcome,[11],inactive
O=C1CN2Cc3c(ccc(Cl)c3Cl)N=C2N1,outcome,[1],inactive
same,red/green cell ratio (normalised),[13],0.92 (inactive)
same,normalised cell number,[13]; [21],0.86
same,normalised cell number,[13]; [22],0.79
same,outcome,[2],inactive
same,outcome,[3],inactive
same,outcome,[4],inactive
same,outcome,[6],inactive
same,outcome,[7],inactive
same,outcome,[9],inactive
same,outcome,[10],inactive
same,SSMD,[20],2.08 and 2.35
same,cell count,[20],7390 and 7000
same,plate-normalised HSF1 focus index,[20],1.08 (inactive) and 1.14 (inactive)
same,remaining NAD,[14],10 nM (inactive)
same,luciferase signal,[15],40 AU (inactive)
